The list is not random: actives were taken first. Their share in the collection is about 1.6%.
KCNQ2 pot = potentiators of rat KCNQ2 potassium channel; Potassium voltage-gated channel subfamily KQT member 2 (Rattus norvegicus), O88943; CHO-K1 KCNQ2, FluxOR thallium flux fluorescence; hits give high values; B-score at 10 µM; hit rate 0.54% among 310,000;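 active means fluorescence ratio B-score at least 3 SD of library B-scores, with initial fluorescence B-score within 3 of them, cut at about 5.3 in these data; same plate scores as AID 2156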;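 further: B-score of peak minus minimum over baseline fluorescence ratio after K+ and Tl+ stimulus; positive B-score means potentiation of KCNQ2 with more thallium influx and brighter signal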
Target sequence (O88943 whole entry, looked up): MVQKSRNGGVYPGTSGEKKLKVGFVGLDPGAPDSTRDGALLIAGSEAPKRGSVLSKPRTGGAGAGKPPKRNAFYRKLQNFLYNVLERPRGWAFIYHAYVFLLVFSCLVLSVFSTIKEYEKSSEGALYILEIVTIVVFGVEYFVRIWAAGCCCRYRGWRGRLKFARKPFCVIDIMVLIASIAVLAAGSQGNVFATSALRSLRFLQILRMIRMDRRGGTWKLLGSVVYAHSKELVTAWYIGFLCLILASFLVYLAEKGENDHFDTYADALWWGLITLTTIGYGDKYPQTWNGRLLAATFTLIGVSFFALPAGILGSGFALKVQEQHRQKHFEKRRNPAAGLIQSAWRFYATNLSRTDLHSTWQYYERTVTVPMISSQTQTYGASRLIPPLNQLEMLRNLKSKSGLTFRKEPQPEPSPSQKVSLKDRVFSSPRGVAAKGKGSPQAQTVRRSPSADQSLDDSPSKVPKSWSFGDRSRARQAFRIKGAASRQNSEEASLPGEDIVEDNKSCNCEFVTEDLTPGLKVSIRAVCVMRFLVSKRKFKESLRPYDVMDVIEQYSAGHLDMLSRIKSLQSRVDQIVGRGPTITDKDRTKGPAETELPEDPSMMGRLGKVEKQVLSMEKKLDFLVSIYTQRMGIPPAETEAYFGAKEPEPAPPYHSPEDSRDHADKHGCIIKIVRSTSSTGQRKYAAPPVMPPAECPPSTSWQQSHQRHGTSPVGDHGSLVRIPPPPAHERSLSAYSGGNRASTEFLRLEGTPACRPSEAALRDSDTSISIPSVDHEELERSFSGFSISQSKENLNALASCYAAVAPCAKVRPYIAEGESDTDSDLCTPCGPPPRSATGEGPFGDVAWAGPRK
KCNQ2 inh = rat KCNQ2 potassium channel inhibitors, primary screen, cell-based, CHO-K1, FluxOR thallium flux, B-score; B-score at 10 µM; 20 min; hits give low values; hit rate 1.1% among 310,000;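 active means fluorescence ratio B-score at most minus 3 library SDs, with starting brightness B-score within 2 library SDs, cut at about -5.5 in these data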
A number is an active result.

What do the screens show for `Cc1cc(C(=O)Nc2cccc(C)c2C)c2ccccc2n1`?
KCNQ2 pot: inactive; KCNQ2 inh: -5.8

What do the screens show for `O=C(CCCN=C1NS(=O)(=O)c2ccccc21)OCC(=O)c1ccccc1Cl`?
KCNQ2 pot: inactive; KCNQ2 inh: inactive

Results for Cc1oc2c(CN3CCC(C)CC3)c(O)ccc2c(=O)c1-c1ccccc1 ?
KCNQ2 inh: inactive

How did CCCn1c(=O)c(C(=O)NCCc2ccc(Cl)cc2)c(O)c2ccccc21 do in these assays?
KCNQ2 pot: inactive; KCNQ2 inh: -5.6

Results for O=C(Nc1ccccc1O)C(c1ccccc1)c1ccccc1 ?
KCNQ2 pot: inactive; KCNQ2 inh: -6.5

What do the screens show for `CCOC(=O)c1c(C=O)c(C)n(Cc2ccccc2Cl)c1C`?
KCNQ2 pot: inactive; KCNQ2 inh: -5.82

What do the screens show for `O=C(O)c1ccc(Cl)c(S(=O)(=O)Nc2ccccc2Cc2ccccc2)c1`?
KCNQ2 inh: inactive

How did Cc1ccc(NC(=O)CNC(=O)Cc2cccc3ccccc23)c(O)c1 do in these assays?
KCNQ2 inh: inactive

How did Cc1c(Cl)cccc1Nc1ccccc1C(=O)O do in these assays?
KCNQ2 inh: inactive

Results for CCOC(=O)/C(C#N)=C/c1cc2ccccc2nc1N1CCCCC1 ?
KCNQ2 pot: inactive; KCNQ2 inh: -6.5

How did COc1cc(COCC(O)CN2CCc3ccccc3C2)cc(OC)c1OC (centres undefined) do in these assays?
KCNQ2 pot: inactive; KCNQ2 inh: inactive

What do the screens show for `CN(C)c1ccc(C(C(=O)NC2CCCC2)N(C(=O)c2csnn2)C2CC2)cc1` (centres undefined)?
KCNQ2 inh: inactive

What do the screens show for `COc1ccccc1N1CCN(/N=C/c2ccc([N+](=O)[O-])cc2)CC1`?
KCNQ2 inh: inactive

Results for CCn1c(=O)cc(SCC(=O)NCC2CCCO2)c2ccccc21 (centres undefined) ?
KCNQ2 pot: inactive; KCNQ2 inh: inactive

Results for O=C(CCNC(=O)c1ccc(Cl)cc1)Nc1ccccc1N1CCCC1 ?
KCNQ2 pot: inactive; KCNQ2 inh: inactive

Results for Cc1cc(OCCCN2CCCC2)ccc1Cl ?
KCNQ2 pot: inactive; KCNQ2 inh: inactive

What do the screens show for `N/C(Cc1ccc(Cl)cc1Cl)=N\OC(=O)c1ccccc1`?
KCNQ2 pot: inactive; KCNQ2 inh: inactive

Results for CC(C)(C)C(=O)Nc1c2c(nn1-c1ccccc1)CSC2 ?
KCNQ2 pot: inactive; KCNQ2 inh: -8.2

Results for CCN1CCN(C(=O)c2ccccc2N(Cc2ccccc2)S(=O)(=O)c2ccc(OC)cc2)CC1 ?
KCNQ2 pot: inactive; KCNQ2 inh: inactive

How did O=C(N/N=C/c1ccncc1)c1cccs1 do in these assays?
KCNQ2 inh: inactive

Results for COc1cccc(-c2nc(C(=O)NCC3CCCO3)cc3c2[nH]c2ccccc23)c1 (centres undefined) ?
KCNQ2 pot: inactive; KCNQ2 inh: -5.7

What do the screens show for `Oc1ccccc1C1CCCCC1c1ccccc1` (centres undefined)?
KCNQ2 inh: inactive

Results for O=S(=O)(NCCc1ccccn1)c1ccc(OC(F)(F)F)cc1 ?
KCNQ2 inh: inactive

Results for Cc1ccccc1C(=O)O/N=C/c1c(N2CCOCC2)n(C)c2ccccc12 ?
KCNQ2 pot: inactive; KCNQ2 inh: -7.6

How did Cc1ccc(OCc2cc(C(=O)N(C)CCc3nc4ccccc4[nH]3)no2)cc1C do in these assays?
KCNQ2 inh: inactive

How did O=C(O)c1ccccc1C(=O)N(Cc1ccccc1)Cc1ccccc1 do in these assays?
KCNQ2 inh: inactive

What do the screens show for `CCN1CCN(Cc2ccc(NC(=O)c3cc(NC(=O)C(=O)c4c[nH]c5ccccc45)cc(OC)c3)cc2C(F)(F)F)CC1`?
KCNQ2 inh: inactive

What do the screens show for `COc1ccccc1NC(=S)NCCc1ccc(Cl)cc1`?
KCNQ2 pot: inactive; KCNQ2 inh: -6.2

What do the screens show for `O=C(NCCO)C(=O)c1c(-c2ccc(Cl)cc2)cc2ccccn12`?
KCNQ2 inh: inactive

Results for COc1cccc(C2C(=O)N(C3CCCCC3)CC(=O)N2Cc2ccc(F)cc2)c1 (centres undefined) ?
KCNQ2 pot: inactive; KCNQ2 inh: -6.98

Results for O=C(CSc1nnc(Cc2cccs2)n1C1CCCCC1)N1CCCc2ccccc21 ?
KCNQ2 pot: inactive; KCNQ2 inh: -6.5

How did O=C(CSc1nnc(-c2cc3ccccc3cc2O)n1Cc1ccco1)c1ccc(F)cc1 do in these assays?
KCNQ2 pot: inactive; KCNQ2 inh: -5.93

What do the screens show for `CCCNC(=O)CN1CCC(c2nc3ccccc3[nH]2)CC1`?
KCNQ2 inh: inactive

Results for O=c1c2ccc(Cl)cc2[nH]c(=S)n1CCC1=CCCCC1 ?
KCNQ2 pot: 8.66; KCNQ2 inh: inactive

How did O=[N+]([O-])c1cc([N+](=O)[O-])c(Oc2ccc(Br)cc2Br)cc1NN1CCCCC1 do in these assays?
KCNQ2 inh: inactive

Results for COc1ccc(CCNc2ncnc3cc(OC)c(OC)cc23)cc1OC ?
KCNQ2 pot: inactive; KCNQ2 inh: inactive

What do the screens show for `COc1ccc(/C=C/C(=O)CC(O)(c2ccccc2)C(F)(F)F)cc1` (centres undefined)?
KCNQ2 inh: inactive

What do the screens show for `CCSc1ncc(/C=N/Nc2ccc(F)cc2)n1C`?
KCNQ2 pot: inactive; KCNQ2 inh: -8.5

What do the screens show for `COc1ccc(S(=O)(=O)Nc2ccccc2C(=O)N2CCOCC2)cc1Br`?
KCNQ2 pot: inactive; KCNQ2 inh: inactive

Results for CCOP(=O)(OCC)C(NC(=O)Nc1ccccc1)c1ccccc1 (centres undefined) ?
KCNQ2 inh: inactive

Results for CC(C)(Cc1cc(CC(C)(C)C(=O)O)cc(C(C)(C)C)c1)C(=O)O ?
KCNQ2 pot: inactive; KCNQ2 inh: inactive

How did CCN(CC)C(=O)c1cn(-c2cccc(OC)c2)c(=O)c2ccccc12 do in these assays?
KCNQ2 pot: inactive; KCNQ2 inh: inactive

How did CCc1ccccc1Nc1nc(N)nc(CSCC(=O)Nc2ccc(C)c(C)c2)n1 do in these assays?
KCNQ2 pot: 19; KCNQ2 inh: inactive

How did O=C(CNC(=O)N1CC(=O)Nc2ccccc21)Nc1cccc(F)c1 do in these assays?
KCNQ2 pot: inactive; KCNQ2 inh: inactive

What do the screens show for `O=C1CC(=O)N(CCc2ccccc2)C(=O)N1CCc1ccccc1`?
KCNQ2 pot: inactive; KCNQ2 inh: inactive

Results for Cc1cccc(C)c1OCc1cc(C(=O)N2CCN(c3ccccc3)CC2C)no1 (centres undefined) ?
KCNQ2 pot: inactive; KCNQ2 inh: -7.1

How did COc1ccc2c(C)cc(SCC(=O)Nc3nsc(-c4ccc(C)cc4)n3)nc2c1 do in these assays?
KCNQ2 pot: inactive; KCNQ2 inh: -6.35

Results for O=C(N/N=C/c1cc(Br)ccc1O)c1ccccc1Cl ?
KCNQ2 pot: 9.07; KCNQ2 inh: inactive

How did CNC[C@H](NC[C@@H](NCCCc1ccccc1)c1ccccc1)[C@H](C)O do in these assays?
KCNQ2 inh: inactive

Results for Cn1cnnc1SC1c2cccc3cccc(c23)C1NS(=O)(=O)c1ccccc1 (centres undefined) ?
KCNQ2 inh: inactive

Results for CCCc1nc(SCC(=O)Nc2nnc(CC)s2)c2c(=O)n(C)c(=O)n(C)c2n1 ?
KCNQ2 pot: inactive; KCNQ2 inh: inactive

What do the screens show for `Cc1ccccc1NC(=O)NC1CCCc2ccccc21` (centres undefined)?
KCNQ2 inh: inactive

What do the screens show for `CCOC(=O)c1ccc(S(=O)(=O)N2CCN(CC(=O)NC(=O)NC3CCCCC3)CC2)cc1`?
KCNQ2 pot: inactive; KCNQ2 inh: -5.6

Results for O=C(CSc1nncs1)Nc1ccc(Cl)cc1C(F)(F)F ?
KCNQ2 inh: inactive

Screens: PubChem BioAssay, Johns Hopkins Ion Channel Center
